{"source": "PubChem BioAssay AID1974", "about": "(The Scripps Research Institute Molecular Screening Center, 2009)", "note": "Out of some 300,000 compounds screened, about 3,200 (1.1%) were called active. For the sample, actives were picked, then their nearest neighbours and some compounds at random. Unmarked numbers belong to inactive results.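 How the source made its calls: active means inhibition above the campaign mean inhibition plus 3 SD (cut at about 35% in these data); inactive means the rest.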"}
{"target": "Glutathione S-transferase omega-1 (Homo sapiens) (UniProt P78417)", "sequence (P78417 whole entry, looked up)": "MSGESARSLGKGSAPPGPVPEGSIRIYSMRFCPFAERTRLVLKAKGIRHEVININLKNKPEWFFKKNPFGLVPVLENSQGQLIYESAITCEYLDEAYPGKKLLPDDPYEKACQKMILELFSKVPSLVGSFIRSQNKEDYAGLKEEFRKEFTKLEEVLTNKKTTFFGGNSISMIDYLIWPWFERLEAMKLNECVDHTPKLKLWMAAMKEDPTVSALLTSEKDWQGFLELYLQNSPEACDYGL", "test": "human GSTO1 enzyme inhibition – biochemical, fluorescence polarization, counter-screen for RBBP9 inhibitor project, primary screen (AID 1974);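 further: 0% = GSTO1-1 with DMSO and 100% = wells lacking GSTO1-1 enzyme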", "conditions": "recombinant GSTO1, activity-based probe fluorescence polarization; at 5.96 µM; active compounds read high"}
{"smiles": "CC1(C)Cc2ccccc2-c2[nH]c(=S)[nH]c(=O)c21", "inhibition": "3.5%"}
{"smiles": "CCOC(=O)c1ccccc1NC(=O)c1c(N)n(C)c(=O)[nH]c1=O", "inhibition": "-3.83%"}
{"smiles": "Cc1ccccc1Cn1c(=O)[nH]c2ccccc21", "inhibition": "8.19%"}
{"smiles": "CCCCN(C1CCS(=O)(=O)C1)S(=O)(=O)c1ccc(C(C)C)cc1", "note": "(stereo unspecified)", "inhibition": "-0.04%"}
{"smiles": "Cc1ccc2nc(-c3ccncc3)cc(C(=O)Nc3ccncc3)c2c1", "inhibition": "0.09%"}
{"smiles": "Cc1[nH][nH]c(=O)c1C(c1ccc(-c2ccc(Cl)cc2)o1)c1c(C)[nH][nH]c1=O", "inhibition": "65.6% (active)"}
{"smiles": "Cc1ccccc1NC(=O)COc1cccc2c1CCNC2=O", "inhibition": "0.64%"}
{"smiles": "COc1ccc(S(=O)(=O)NCCCc2ccccc2)cc1", "inhibition": "6.84%"}
{"smiles": "Cc1nn(C)c(C)c1NS(=O)(=O)c1ccc(OC(F)(F)F)cc1", "inhibition": "5.1%"}
{"smiles": "CCOc1ccc(CC(=O)NCCS(=O)(=O)N2CCN(c3ccccc3)CC2)cc1", "inhibition": "2.49%"}
{"smiles": "COC(=O)c1ccc(CSc2nncn2N)cc1", "inhibition": "61% (active)"}
{"smiles": "CCCN1CC=C2C(C#N)=C(N)C(C#N)(C#N)C(c3cc(OC)ccc3OC)C2C1", "note": "(stereo unspecified)", "inhibition": "3.38%"}
{"smiles": "c1ccc(CSc2nnc(-c3ccco3)c(-c3ccco3)n2)cc1", "inhibition": "59.8% (active)"}
{"smiles": "O=C(c1cc2cc(Br)cc(Br)c2oc1=O)N1CCOCC1", "inhibition": "5.88%"}
{"smiles": "CC(OC(=O)CCC(=O)c1ccccc1)C(=O)Nc1ccc(F)cc1", "note": "(stereo unspecified)", "inhibition": "3.4%"}
{"smiles": "O=C(NNc1ccccn1)c1ccc(Cl)nc1", "inhibition": "12.7%"}
{"smiles": "NC(=O)CSc1nnc(NC(=O)c2ccc3ccccc3c2)s1", "inhibition": "-7.13%"}
{"smiles": "CC1=CC(C)(C)Nc2ccc(OC(=O)C(Cc3ccccc3)N3C(=O)C4CCCCC4C3=O)cc21", "note": "(stereo unspecified)", "inhibition": "18.1%"}
{"smiles": "O=C(N/N=C/c1ccc(O)c(O)c1)C1c2ccccc2Oc2ccccc21", "inhibition": "35.5% (active)"}
{"smiles": "COc1ccccc1N(C)S(=O)(=O)c1ccc(Cl)c(C(=O)Nc2ccncc2)c1", "inhibition": "1.75%"}
{"smiles": "Cn1c(SCC(=O)N/N=C/c2ccc(O)c(O)c2)nc2ccccc21", "inhibition": "52% (active)"}
{"smiles": "CCOc1ccc(CCNC(=O)COC(=O)c2ccc(F)c(S(=O)(=O)N3CCOCC3)c2)cc1OCC", "inhibition": "11.6%"}
{"smiles": "Cc1ccsc1/C=N/Nc1ccc(Cl)nn1", "inhibition": "-1.2%"}
{"smiles": "CC1=CC(C)(C)Nc2ccc(OC(=O)CN3C(=O)C4CCCCC4C3=O)cc21", "note": "(stereo unspecified)", "inhibition": "48.4% (active)"}
{"smiles": "Cc1ccc(S(=O)(=O)C(C#N)c2nc3ccccc3nc2N2CCCC2)cc1C", "note": "(stereo unspecified)", "inhibition": "51.4% (active)"}
{"smiles": "O=c1c(/C=N/O)coc2ccc(Cl)cc12", "inhibition": "38.5% (active)"}
{"smiles": "CC(C)(C)C(=O)OCc1nc(-c2ccc(O)c(O)c2)cs1", "inhibition": "37.1% (active)"}
{"smiles": "Cn1ccsc1=NC(=O)c1cc(S(=O)(=O)N2CCOCC2)ccc1Cl", "inhibition": "-4.31%"}
{"smiles": "CC(C)(C)c1ccc(C(=O)NCCn2c(N)c(C#N)c3nc4ccccc4nc32)cc1", "inhibition": "6.36%"}
{"smiles": "CCCCN(C(=O)CCNC(=O)NC12CC3CC(CC(C3)C1)C2)c1c(N)n(CCCC)c(=O)[nH]c1=O", "inhibition": "-0.02%"}
{"smiles": "O=[N+]([O-])c1ccc(N=Cc2c(O)ccc3ccccc23)cc1", "inhibition": "37.5% (active)"}
{"smiles": "CCN(C(=O)CSc1nnc(-c2ccc(OC(F)F)cc2)n1N)C1CCS(=O)(=O)C1", "note": "(stereo unspecified)", "inhibition": "-5.72%"}
{"smiles": "COCC(C)OC(=O)c1c(N)n(CCCN2CCOCC2)c2nc3ccccc3nc12", "note": "(stereo unspecified)", "inhibition": "11.9%"}
{"smiles": "O=C(CN1C(=O)C2C3CCC(C3)C2C1=O)Oc1ccc2ccccc2c1", "note": "(stereo unspecified)", "inhibition": "12.6%"}
{"smiles": "CS(=O)(=O)n1nc(-c2ccco2)nc1N", "inhibition": "-5.37%"}
{"smiles": "Cc1nn(-c2ccccc2)c(C)c1NC(=O)CCl", "inhibition": "82.7% (active)"}
{"smiles": "O=C(CN1CCC(NC(=O)Nc2ccccc2)CC1)Nc1cccc([N+](=O)[O-])c1", "inhibition": "5.63%"}
{"smiles": "COc1ccccc1CCC(=O)OCC(=O)N1CCN(S(=O)(=O)c2ccc(C)cc2C)CC1", "inhibition": "8.7%"}
{"smiles": "COCCNC(=O)Nc1ccc2nc(-c3ccco3)c(-c3ccco3)nc2c1", "inhibition": "69.1% (active)"}
{"smiles": "Cc1ccccc1NCC(=O)N/N=C\\c1ccc([N+](=O)[O-])s1", "inhibition": "15.2%"}
{"smiles": "Cc1nn(-c2ccccc2)c2c1C(c1ccc(F)cc1)C(C#N)=C(N)O2", "note": "(stereo unspecified)", "inhibition": "25.3%"}
{"smiles": "Cc1c(C)c2ccc(OCC(=O)N3CCC(C(=O)O)CC3)c(C)c2oc1=O", "inhibition": "-1.66%"}
{"smiles": "CCOc1ccc(NC(=O)CCC(=O)N/N=C/c2ccc([N+](=O)[O-])s2)cc1", "inhibition": "5.9%"}
{"smiles": "CCCC(=O)Nc1ncnc2c1ncn2[C@@H]1O[C@@H]2OP(=O)(O)OC[C@H]2[C@H]1OC(=O)CCC", "inhibition": "-0.48%"}
{"smiles": "COc1ccc(-c2csc(Cc3nc(O)cs3)n2)cc1", "inhibition": "8.36%"}
{"smiles": "Cc1ccc(Cn2c(=N)c(S(=O)(=O)c3ccc(C)cc3)cc3c(=O)n4ccccc4nc32)cc1", "inhibition": "1.35%"}
{"smiles": "CCC(C)NC(=O)C1c2ccccc2Oc2ccccc21", "note": "(stereo unspecified)", "inhibition": "2.29%"}
{"smiles": "O=[N+]([O-])c1ccc(N/N=C/c2ccccc2)cc1", "inhibition": "2.07%"}
{"smiles": "COC(=O)CCCC1=CC2=C(c3ccccc3)C(=O)C(C)(OC(=O)C3CCCC3)C(=O)C2=CN1c1ccc(OC)cc1", "note": "(stereo unspecified)", "inhibition": "40% (active)"}
{"smiles": "CC1(OC(=O)CCc2ccccc2)C(=O)C=C2C=C(c3ccc(C#N)cc3)N(CCc3ccccn3)C=C2C1=O", "note": "(stereo unspecified)", "inhibition": "27.9%"}
{"smiles": "OCC[C@H]1C[C@H](O)[C@@H](O)[C@]2(CCc3ccccc3O2)O1", "inhibition": "3.69%"}
{"smiles": "O=[N+]([O-])c1ccc(S(=O)(=O)Nc2cccc(-c3ccc(N4CCCC4)nn3)c2)cc1", "inhibition": "-8.25%"}
{"smiles": "O=C(Nc1ccc(S(=O)(=O)Nc2nccs2)cc1)c1cc(=O)[nH]c2ccccc12", "inhibition": "-5.17%"}
{"smiles": "Cc1c(C)n2c(SCC(=O)N3CCCC3)nnc2[nH]c1=O", "inhibition": "4.38%"}
{"smiles": "C[n+]1ccccc1C1CCCC/C1=N\\Nc1ccc([N+](=O)[O-])cc1[N+](=O)[O-]", "note": "(stereo unspecified)", "inhibition": "45.5% (active)"}
{"smiles": "CC(OC(=O)CCCOc1ccccc1)C(=O)Nc1ccc(Cl)cn1", "note": "(stereo unspecified)", "inhibition": "-0.72%"}
{"smiles": "CC/C(=N/Nc1ccccc1)c1cnnc(SC)n1", "inhibition": "46.9% (active)"}
{"smiles": "COc1ccc(CNC(=O)C2(CC3CC(c4ccccc4)=NO3)CCN(C(=O)c3cccc(O)c3)CC2)cc1", "note": "(stereo unspecified)", "inhibition": "-2.65%"}
{"smiles": "CCOC(=O)c1cc(NC(=O)c2cccnc2)ccn1", "inhibition": "11.6%"}
{"smiles": "CSc1nc2ccccc2c(=O)n1Cc1ccc(F)cc1", "inhibition": "-7.17%"}
{"smiles": "Cc1ccc(/C=C2/SC(=S)N(CCC(=O)NCCCN3CCOCC3)C2=O)cc1", "inhibition": "36.4% (active)"}
{"smiles": "CCN(CC(=O)Nc1c(F)cccc1F)C(=O)CN1c2cccc3cccc(c23)S1(=O)=O", "inhibition": "0.89%"}
{"smiles": "OCc1ccc(-c2ccccc2)c(-c2ccccc2)c1", "inhibition": "0.95%"}
{"smiles": "COc1cccc(N2CC(NS(=O)(=O)c3cccs3)CC2=O)c1", "note": "(stereo unspecified)", "inhibition": "7.08%"}
{"smiles": "Cc1ccc2nc(NC(=O)CSc3nc(=O)n(CCCN(C)C)c4c3CCC4)sc2c1", "inhibition": "-12.3%"}
{"smiles": "O=C(Cc1cc(=O)[nH][nH]1)N/N=C/c1ccccc1[N+](=O)[O-]", "inhibition": "49.5% (active)"}
{"smiles": "COc1ccc(C=Nc2cccc3ncccc23)cc1", "inhibition": "6.91%"}
{"smiles": "CCOC(=O)c1c(-c2ccc(C)cc2)csc1/N=C(\\C)C1=C(O)c2ccccc2C1=O", "inhibition": "7.75%"}
{"smiles": "Cc1ccc(NS(=O)(=O)c2ccc(C(=O)NCCCN3CCOCC3)cc2)cc1", "inhibition": "10.7%"}
{"smiles": "c1ccc(NCc2cccc3ccccc23)nc1", "inhibition": "-6.32%"}
{"smiles": "CC(C)(C)C(=O)COC(=O)c1cc(S(=O)(=O)N2CCCCC2)ccc1N1CCOCC1", "inhibition": "-0.05%"}
{"smiles": "CC(C)(C)n1nc(Cc2cccc3ccccc23)c(C#N)c1N", "inhibition": "26.1%"}
{"smiles": "CC(C)(C)OC(=O)c1c(N)n(CCCN2CCCC2=O)c2nc3ccccc3nc12", "inhibition": "63.9% (active)"}
{"smiles": "O=C(Cc1ccc(Br)cc1)NCCN1CCOCC1", "inhibition": "-0.16%"}
{"smiles": "CCCCn1c(N)c(N(CC(C)C)C(=O)c2cnc(C)cn2)c(=O)[nH]c1=O", "inhibition": "-0.67%"}
{"smiles": "CCC(C)N(C(=O)COC(=O)c1nc(Cl)ccc1Cl)C1CCS(=O)(=O)C1", "note": "(stereo unspecified)", "inhibition": "-3.44%"}
{"smiles": "Cc1coc2c(O)cc3c(c12)OC1(N2CCCCC2)C(=O)NCCCC31", "note": "(stereo unspecified)", "inhibition": "74.4% (active)"}
{"smiles": "S=c1[nH]nc(-c2ccc(Cl)cc2)n1CC1CCCO1", "note": "(stereo unspecified)", "inhibition": "6.47%"}
{"smiles": "CCN(CC(=O)NCc1ccc(Cl)cc1)C(=O)CSc1ccccc1", "inhibition": "-6.37%"}
{"smiles": "OCC[C@H]1C[C@@H](O)[C@H](O)[C@]2(OCCCc3ccccc32)O1", "inhibition": "-3.33%"}
{"smiles": "Cc1onc(C(=O)NN)c1-c1csc(COc2ccccc2)n1", "inhibition": "10.4%"}
{"smiles": "CN(C(=O)COC(=O)c1cc(-c2ccco2)nc2ccccc12)C1CCS(=O)(=O)C1", "note": "(stereo unspecified)", "inhibition": "66.1% (active)"}
{"smiles": "COc1cc(CC(=O)N/N=C/c2ccccc2)c([N+](=O)[O-])cc1OC", "inhibition": "-0.51%"}
{"smiles": "Cc1ccc(S(=O)(=O)N(C)c2ccc(OCC(=O)OCC(=O)N(CC#N)c3ccccc3)cc2)cc1", "inhibition": "2.81%"}
{"smiles": "CC1(C)Cc2ccccc2-c2nc(CN3CCOCC3)[nH]c(=O)c21", "inhibition": "-0.05%"}
{"smiles": "CCCS(=O)(=O)Nc1c(C(=O)O)[nH]c2ccccc12", "inhibition": "0.73%"}
{"smiles": "Cc1cccc(C(C)C)c1NC(=O)COC(=O)C1CC(=O)N(Cc2ccccc2)C1", "note": "(stereo unspecified)", "inhibition": "7.97%"}
{"smiles": "CCCC(=O)N1c2ccccc2NC2=C(C(=O)CCC2)C1c1ccc(F)cc1", "note": "(stereo unspecified)", "inhibition": "-0.62%"}
{"smiles": "O=C(CSc1n[nH]c(-c2cccs2)n1)N1CCCCC1", "inhibition": "0.4%"}
{"smiles": "CSc1nsc(NC(=O)Nc2ccccc2)n1", "inhibition": "-11%"}
{"smiles": "CC(OC(=O)CNC(=O)c1cccc(F)c1)C(=O)NC1CCCCC1C", "note": "(stereo unspecified)", "inhibition": "3.44%"}
